Gli-Sufu block = Gli-Sufu pathway antagonism. Sufu-KO-LIGHT fibroblasts, Gli luciferase reporter luminescence. inhibition, % at 5 µM. hit rate 0.74% among 340,000;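 active = inhibition above about 55%, limit read from the data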
aSyn UTR inh = 5' untranslated region of α-synuclein, MLPCN primary screen; hit rate 0.82% among 300,000; alpha-synuclein 5'UTR reporter, inhibitor activity; inhibition, % (tested at 7.5 µM); AID 1813; in the data active = inhibition above about 60%;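 also: H4 neuroglioblastoma cells stably carrying SNCA 5'UTR luciferase fusion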
CSC inhib = cancer stem cell inhibition | hit rate 1.1% among 300,000 | cancer stem cell-like cells viability, luminescence | inhibition, % at 7.5 µM; in the data active = inhibition above about 75%; tested in HMLE shEcad cells
Mdm2-MdmX inh = inhibitors of human Mdm2/MdmX interaction; hit rate 3% among 330,000; AID 485346; inhibition, % at 8 µM; O15151+Q00987; SaOS-2 split-luciferase Mdm2/MdmX complementation, luminescence;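 active = inhibition of at least 50% at 8 µM in the primary screen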
Target sequence (O15151 whole entry, looked up): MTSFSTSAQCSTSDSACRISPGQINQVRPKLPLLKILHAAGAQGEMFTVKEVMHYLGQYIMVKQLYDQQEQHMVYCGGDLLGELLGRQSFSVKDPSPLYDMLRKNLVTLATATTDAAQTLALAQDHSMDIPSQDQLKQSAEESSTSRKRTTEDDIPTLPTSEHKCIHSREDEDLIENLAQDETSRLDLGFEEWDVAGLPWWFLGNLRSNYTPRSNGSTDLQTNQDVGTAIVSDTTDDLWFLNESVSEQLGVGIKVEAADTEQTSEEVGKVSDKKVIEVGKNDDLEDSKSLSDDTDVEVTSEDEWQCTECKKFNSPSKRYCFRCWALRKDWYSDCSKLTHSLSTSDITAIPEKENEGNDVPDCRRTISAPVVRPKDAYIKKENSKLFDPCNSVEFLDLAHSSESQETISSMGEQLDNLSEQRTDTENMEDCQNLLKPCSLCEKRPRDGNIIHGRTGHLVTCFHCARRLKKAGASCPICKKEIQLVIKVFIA
Target sequence (Q00987 whole entry, looked up): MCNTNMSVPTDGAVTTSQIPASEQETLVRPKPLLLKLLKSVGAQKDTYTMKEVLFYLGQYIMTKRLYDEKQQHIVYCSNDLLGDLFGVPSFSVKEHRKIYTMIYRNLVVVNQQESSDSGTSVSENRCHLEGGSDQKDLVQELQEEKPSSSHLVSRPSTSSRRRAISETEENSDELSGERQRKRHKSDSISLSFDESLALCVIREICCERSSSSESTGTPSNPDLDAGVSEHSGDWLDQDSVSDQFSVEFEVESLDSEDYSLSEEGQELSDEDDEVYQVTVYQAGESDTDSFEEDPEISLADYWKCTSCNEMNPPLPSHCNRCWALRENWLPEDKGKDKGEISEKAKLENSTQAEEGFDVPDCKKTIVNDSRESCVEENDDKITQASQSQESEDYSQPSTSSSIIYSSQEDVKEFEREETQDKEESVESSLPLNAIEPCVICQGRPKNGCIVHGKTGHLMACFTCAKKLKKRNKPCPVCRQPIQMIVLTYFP
697 NFkB inh = inhibitors of the PMA/ionomycin-induced NF-kB reporter in 697 B cells; 697 B-cell NF-kB luciferase reporter, 16 h; inhibition, % at 4 µM; hit rate 0.33% among 330,000; AID 435022; in the data active = inhibition above about 35%
Jurkat NFkB inh = inhibitors of the PMA/ionomycin-induced NF-kB reporter in Jurkat cells | PMA/ionomycin-induced NF-kB luciferase reporter, luminescence | inhibition, % at 4 µM | hit rate 0.53% among 330,000 | AID 435003; in the data active = inhibition above about 50%
Mdm2-MdmX conf = human Mdm2/MdmX binding inhibition, confirmed; luminescent assay; hit rate 55% among 10,000; shares compounds with Mdm2-MdmX inh; inhibition, % at 8 µM; in the data active = inhibition above about 40%
Full FLuc ctr = inhibits full-length luciferase, flagging false Mdm2/MdmX hits; shares compounds with Mdm2-MdmX inh; SaOS-2 full-length luciferase counterscreen, luminescence; inhibition, % at 8 µM; hit rate 77% among 6,200;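 active = mean inhibition at 8 µM reaching about 37%, which flags the compound as non-specific, limit read from the data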;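 also: p53-null SaOS-2 cells with luciferase driven by a doxycycline-inducible promoter; compound on cells about two nights before reading with doxycycline added after day one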
Large screens that a line does not name were inactive (follow-up assays come after a bar, where shown). Rows were chosen to be rich in hits. Some 4.5% of all compounds tested hit in one or more screens of this group.

O=c1c2ccccc2nc(/C=C/c2ccccc2)n1-c1ccccc1O	CSC inhib 90, Mdm2-MdmX inh 53 | Mdm2-MdmX conf inactive
CCCCCn1c(=O)c(C(=O)Nc2ccccn2)c(O)c2ccccc21	aSyn UTR inh 65, Mdm2-MdmX inh 54 | Mdm2-MdmX conf inactive
COC(=O)C1=C(c2ccccc2OCc2ccccc2)C[C@@H]2CC[C@H]1N2C(=O)NC1CCN(Cc2ccccc2)CC1	Mdm2-MdmX inh 51.0 (no result: aSyn UTR inh) | Mdm2-MdmX conf inactive
S=P(NCCNP(=S)(N1CC1)N1CC1)(N1CC1)N1CC1	none (no result: aSyn UTR inh, CSC inhib, Mdm2-MdmX inh, 697 NFkB inh, Jurkat NFkB inh)
C[C@]12CCC3C(CC[C@H]4C[C@@H](O)CC[C@]34C)C1C/C(=N/O)[C@@H]2O (some centres undefined)	none (no result: aSyn UTR inh)
CCCCCn1c(=O)c(C(=O)NCc2ccncc2)c(O)c2ccccc21	aSyn UTR inh 65, Mdm2-MdmX inh 51 | Mdm2-MdmX conf inactive
C=CCn1c(O)c(C(C)=O)c(=O)[nH]c1=O (tested in a mixture with another compound)	none
COc1ccc(CCN)cc1OC	none
COC(=O)C1=C(c2ccc(F)cc2OCc2ccccc2)C[C@@H]2CC[C@H]1N2C(=O)NCc1ccccc1	none (no result: aSyn UTR inh)
CCCCCC(=O)N[C@@H](c1ccccc1)[C@@H](O)C(=O)O[C@H]1C[C@@]2(O)[C@@H](OC(=O)c3ccccc3)C3[C@](C)(C(=O)[C@H](O)C(=C1C)C2(C)C)[C@@H](OC1OCC(O)C(O)C1O)C[C@H]1OC[C@@]31OC(C)=O (some centres undefined)	Mdm2-MdmX inh 57 | Mdm2-MdmX conf 60 | Full FLuc ctr 52
CN1[C@@H]2CC[C@H]1CC(OC1c3ccccc3CCc3ccccc31)C2 (some centres undefined)	Mdm2-MdmX inh 71 (no result: aSyn UTR inh) | Mdm2-MdmX conf inactive | Full FLuc ctr 70
CC(C)(O)[C@H]1O[C@H]2CC[C@@]3(C)[C@@](O)(CC[C@H]4Cc5c([nH]c6ccccc56)[C@@]43C)C2=CC1=O	Mdm2-MdmX inh 61.9 | Mdm2-MdmX conf 49.7 | Full FLuc ctr 76.7
COc1ccc2c3c1OC1C(=O)CC[C@@]4(O)[C@@H](C2)N(C)CC[C@]314 (some centres undefined)	Mdm2-MdmX inh 67.2 (no result: aSyn UTR inh, CSC inhib) | Mdm2-MdmX conf 52.7 | Full FLuc ctr inactive
CC(=O)O[C@@]12CO[C@@H]1C[C@H](OC1OCC(O)C(O)C1O)[C@@]1(C)C(=O)[C@H](O)C3=C(C)[C@@H](OC(=O)[C@H](O)[C@@H](NC(=O)c4ccccc4)c4ccccc4)C[C@@](O)([C@@H](OC(=O)c4ccccc4)C12)C3(C)C (some centres undefined)	Mdm2-MdmX inh 53 | Mdm2-MdmX conf inactive | Full FLuc ctr 59
COC[C@]12CN(C)C3C4[C@H](OC)[C@H]1C3([C@@H](OC)C[C@H]2O)[C@@H]1C[C@@]2(O)[C@H](OC(=O)c3ccccc3)[C@@H]1[C@]4(OC(C)=O)[C@@H](O)[C@@H]2OC	none
COc1ccc2c(C)c(CCC(=O)N3C[C@H]4C[C@@H](C3)c3cccc(=O)n3C4)c(=O)oc2c1	none
COC(=O)C1=C(c2ccc(Cl)c(C(F)(F)F)c2)C[C@@H]2CC[C@H]1N2C(=O)N1CCCC1	none (no result: aSyn UTR inh)
N[C@@H](Cc1ccc(N(CCCl)CCCl)cc1)C(=O)O	Mdm2-MdmX inh 68.1 (no result: aSyn UTR inh) | Mdm2-MdmX conf inactive | Full FLuc ctr 36.4
Cc1cccc(-n2c(O)c(/C=C/C=Nc3ccccc3)c(=O)[nH]c2=O)c1	none
c1ccc2c(c1)[nH]c1cnccc12	none
COC(=O)C1=C(c2ccc(F)cc2OCc2ccccc2)C[C@@H]2CC[C@H]1N2C(=O)NC1CCN(Cc2ccccc2)CC1	Mdm2-MdmX inh 76.2 (no result: aSyn UTR inh) | Mdm2-MdmX conf inactive | Full FLuc ctr 60.4
Cc1ccc(Oc2cc(NN3CCCCC3)c([N+](=O)[O-])cc2[N+](=O)[O-])c([N+](=O)[O-])c1	Mdm2-MdmX inh 51 | Mdm2-MdmX conf inactive
C=CCN1CC[C@]23c4c5ccc(O)c4OC2C(=O)CC[C@@]3(O)C1C5 (some centres undefined)	none
Cc1ccc(-n2c(O)c(C=Nc3ccc(S(=O)(=O)N(C)C)cc3)c(=O)[nH]c2=O)cc1	none
COc1ccc(CNCCc2c(C)[nH]c3ccc(OC(F)(F)F)cc23)c(OC)c1	Gli-Sufu block 57, aSyn UTR inh 90, Mdm2-MdmX inh 87 | Mdm2-MdmX conf 53 | Full FLuc ctr 52
COc1ccc(C2=CC(c3ccc(OC)c(OC)c3)c3c(c4ccccc4oc3=O)O2)cc1OC (centres undefined)	Mdm2-MdmX inh 54.8 | Mdm2-MdmX conf 65.2 | Full FLuc ctr 66.1
Nc1c(C(=O)NCCN2CCOCC2)c2nc3ccccc3nc2n1Cc1ccccc1	none
CCOC(=O)[C@@H]1[C@H]2COc3ccc(Br)cc3[C@H]2N2C(=O)N(c3cccc(C)c3)C(=O)[C@]12C	none (no result: aSyn UTR inh)
CCCCCn1c(=O)c(C(=O)NCc2ccccc2Cl)c(O)c2ccccc21	none (no result: Gli-Sufu block)
COC(=O)C1=C(c2cccc(C#N)c2)C[C@@H]2CC[C@H]1N2C(=O)NCc1cccc2ccccc12	none (no result: aSyn UTR inh)
COC12CCC3(CC1C(C)(O)C(C)(C)C)[C@H]1Cc4ccc(O)c5c4[C@@]3(CCN1CC1CC1)C2O5 (some centres undefined)	none (no result: aSyn UTR inh, CSC inhib)
Cn1c(=O)c2c(nc(N/N=C/c3c(O)n(-c4ccccc4)c(=S)[nH]c3=O)n2C)n(C)c1=O	none
CC(=O)O[C@@H]1/C=C/[C@](C)(O)C[C@@H](C)C/C=C/[C@H]2[C@@H]3O[C@]3(C)[C@@H](C)[C@H]3[C@H](Cc4ccccc4)NC(=O)[C@@]312	aSyn UTR inh 113.8, Mdm2-MdmX inh 77.8 | Mdm2-MdmX conf 51.5 | Full FLuc ctr 42.2
CCc1c(C)nc(N)nc1N1N=C1SC(C(C)=O)C(C)=O	none
COC(=O)C1=C(c2ccc(Cl)c(C(F)(F)F)c2)C[C@@H]2CC[C@H]1N2C(=O)N1CCC(O)(c2ccc(Cl)cc2)CC1	Mdm2-MdmX inh 88 (no result: aSyn UTR inh, CSC inhib) | Mdm2-MdmX conf inactive
COC(=O)C1=C(c2cc3ccccc3s2)C[C@@H]2CC[C@H]1N2C(=O)NCc1ccc(C(F)(F)F)cc1	Mdm2-MdmX inh 57.4 | Mdm2-MdmX conf inactive
COC(=O)C1=C(c2ccccc2OCc2ccccc2)C[C@@H]2CC[C@H]1N2C(=O)NCc1cccc(C(F)(F)F)c1	none (no result: aSyn UTR inh)
CCOC(=O)C1(c2ccccc2)CCN(CC(=O)c2ccc(NC(C)=O)cc2)CC1	none (no result: aSyn UTR inh, CSC inhib, Mdm2-MdmX inh, 697 NFkB inh, Jurkat NFkB inh)
C=CCn1c(O)c(C(C)=NCCC2=CCCCC2)c(=O)[nH]c1=O	none
CC(C)[N+]12CCC(CC1)C(C(O)(c1ccccc1)c1ccccc1)C2 (centres undefined)	none
COC(=O)C1=C(c2cccc(OCc3ccccc3)c2)C[C@@H]2CC[C@H]1N2C(=O)NC1CCN(Cc2ccccc2)CC1	Mdm2-MdmX inh 60.7 (no result: aSyn UTR inh) | Mdm2-MdmX conf 40.5 | Full FLuc ctr 70.7
Cc1cccc(-n2c(O)c(/C=C3/C(c4ccccc4)=Nc4ccccc43)c(=O)[nH]c2=O)c1	Mdm2-MdmX inh 54 | Mdm2-MdmX conf 57 | Full FLuc ctr inactive
COc1ccc(C2C(C#N)=C(N)Oc3c2c(=O)oc2ccccc32)cc1Cn1cc([N+](=O)[O-])cn1 (centres undefined)	none
Ic1ccccc1CN[C@@H]1C2CCN(CC2)[C@@H]1C(c1ccccc1)c1ccccc1	Mdm2-MdmX inh 94.4 (no result: aSyn UTR inh, CSC inhib) | Mdm2-MdmX conf 42.0 | Full FLuc ctr 65.8

Screening data as filed in PubChem BioAssay.
